B1: chr4:25747873:25747886:-|3pUTR|ENSG00000091490|msi1_unk|FALSE|overlapping (ssRNA)
RNA: GGGAGUUCUACAGUCCGACGAUCUAGCAGUUAUAAGGCACCUUGAAAUAAAUUGUUUGUGCCUGGAAAUGCAGGGAGGGCAAUAGCUUUGUAAAUUGGUUUACAUUUUUCUCCUUGAAUUUUUCUAGGGUCCUAGUGCUUCCGCAACAGAGGAUUGAGCAUCA
B2: ENSG00000107863:be:win_3601|CDS|ENSG00000107863|bound_else_gene|NA|bound_elsewhere_windowed (ssRNA)
RNA: GGGAGUUCUACAGUCCGACGAUCAAGGGAAUGGCUGAUAUUGAUAUACAAGAUGAUAAAUGGCGAGAUUUGAAUGUGAUAAGCAGUUUACUAAAAUCCUUCUUCAGAAAACUCCCUGAGCCUCUCUUCACAAAUGAUAAAUAUCAACAGAGGAUUGAGCAUCA
B3: chr6:52502144:52502313:-|3pUTR|ENSG00000065308|msi1|total|mutant (ssRNA)
RNA: GGGAGUUCUACAGUCCGACGAUCUCAGCCAUUCACAAGCAUUCAAAACCAAACCAAACAGCAGUUCAUAUACCUGCCUGAGACCGGCUGGUCCUCACCUCCAGAGCCAGCCAGCCCCGUCAGGGGCCAAACUUACUACCUUGACAACAGAGGAUUGAGCAUCA
B4: chr10:119917856:119917957:+|CDS|ENSG00000107651|unk|total|mutant (ssRNA)
RNA: GGGAGUUCUACAGUCCGACGAUCUAAGAAAAUCACUUUGCCAAGUAUUGGUCGAUUUCGUCACUUUACCAAUGAAACUUUGCCCGAUAUUUUAUUUUAUAACAGCCCCACCUACUGUCAGACAAUUGUGGAAAAAGCCGGAAUCAACAGAGGAUUGAGCAUCA
B5: chr1:150220393:150220494:-|3pUTR|ENSG00000143401|msi1_unk|total|mutant (ssRNA)
RNA: GGGAGUUCUACAGUCCGACGAUCAUUGUAUGCCGAGAAAAAUUUUCAUUGACUCCCAUUGUGGAAUUCCCCCGCAAUUUAUUCCGACUUAAUUUUUUAAAUUCAAGCUUACUGUAUCCGUCAUUUUCCGCCCAUAAUUAAAACCAACAGAGGAUUGAGCAUCA
B6: chr12:104760787:104760888:+|3pUTR|ENSG00000171310|unk|FALSE|unique (ssRNA)
RNA: GGGAGUUCUACAGUCCGACGAUCUUCUUUUCUAAUGGCAUUGAAACUUUAAAAAAAAUGGAUUCAACUGUUUUUGCAGAAUGUAGAAAGUAUUCUGUGUCCUUGGUUAAAGAAAUCCACUUGUGAAGUGUGCCUGGAAAAUGACAACAGAGGAUUGAGCAUCA
B7: chr8:100287602:100287712:-|CDS|ENSG00000034677|unk|total|mutant (ssRNA)
RNA: GGGAGUUCUACAGUCCGACGAUCUGUGUGGAUUGCUUACGACAAUAUUUAAGGACCGAAAUCUCUGAAAGCAGAGUUAAUAUCCGUUGCCCAGAAUGUACUGAACGGUUUAAUCCCCAUGAUAUUCGCUUGAUAUUAAGUGAUCAACAGAGGAUUGAGCAUCA
B8: chr8:100287602:100287712:-|CDS|ENSG00000034677|unk|FALSE|unique (ssRNA)
RNA: B7 RNA with C55U, C56A, C83U, C84A
B9: chr12:909583:909684:+|3pUTR|ENSG00000060237|unk|FALSE|bound_elsewhere (ssRNA)
RNA: GGGAGUUCUACAGUCCGACGAUCUAGCUCUGUCCUUUACUUAUUGAGACACUUUAACUUUUUCCUUUGUAUUUCCAUUGUAUUAGAUAAAUAAAUGUGAAUGUAAAAUUGUAUAAAUUACUGUACUUGAAUACUUCUGUUUCCCAACAGAGGAUUGAGCAUCA
B10: ENSG00000064393:stop:overlap|stop_codon|ENSG00000064393|stop_codon|NA|stop_codon (ssRNA)
RNA: GGGAGUUCUACAGUCCGACGAUCUCUCCCUGGAGAGUGGUUUUCCUGCUUUUCUGCUGCUAGAAAUGUUGCUGUAUGGGAGCUAGUACAAUAGAAAGUGCCCAGUGACUGCAGGCGACCCUUACCGAGGAUUUUAUUCAAGUACAACAGAGGAUUGAGCAUCA
B11: chr12:98549999:98550103:+|3pUTR|ENSG00000120802|unk|total|mutant (ssRNA)
RNA: GGGAGUUCUACAGUCCGACGAUCUGUUUCCCAUACUGUUUUCAGCCUUUUGUUUAUAAUCCGAAAUUGUGAGAAGCUUCAUUCCGUGUUUAAAAAUGUGGGGAGAUAAAUCAGACUUAACAUGUAUGUAAGAUCAAUUCACUUCAACAGAGGAUUGAGCAUCA
B12: chr2:167954955:167954998:-|3pUTR|ENSG00000198648|msi1_unk|FALSE|overlapping (ssRNA)
RNA: GGGAGUUCUACAGUCCGACGAUCGUUGUAUUUAGAAAUUAAUAUACUUAUAAAAUUAAGAUUUAUUAGCCAAACUUGAAUUCUAGUUUUAAAACUGACUGUGAAUUUUAUUUUUCAUAUAUUUAUGCAUUACACACCUUAGCUCAACAGAGGAUUGAGCAUCA
B13: ENSG00000198856:stop:overlap|stop_codon|ENSG00000198856|stop_codon|NA|stop_codon (ssRNA)
RNA: GGGAGUUCUACAGUCCGACGAUCUGAGUUUUUUCAUGGCUAGAGUAUUCAUGAGAAUGAAACUGCCGGGCUAUCUGAUGGGUUAGAGUGCCUUUGAGAAGAAAUCAGUGGAUACUGGAUUUGCUCCUGUCAAUGAAGUUUUAACAACAGAGGAUUGAGCAUCA
B14: chr1:150220393:150220494:-|3pUTR|ENSG00000143401|msi1_unk|FALSE|overlapping (ssRNA)
RNA: B5 RNA with C32U, C33A, C71U, C72A, C83U, C84A, C117U, C118A, C127U, C128A
B15: chr12:98549999:98550103:+|3pUTR|ENSG00000120802|unk|FALSE|unique (ssRNA)
RNA: B11 RNA with C60U, C61A, C83U, C84A
B16: chr12:104760787:104760888:+|3pUTR|ENSG00000171310|unk|total|mutant (ssRNA)
RNA: B6 RNA with U83C, A84C
B17: ENSG00000087460:stop:overlap|stop_codon|ENSG00000087460|stop_codon|NA|stop_codon (ssRNA)
RNA: GGGAGUUCUACAGUCCGACGAUCGAGGCGCCUUCGGCUCGGGCCAUGGCGCCCGGCGCCGGGGGCGCGAGGAGCGGCUCAUCUAGUCAGACCCCCCACCCCGCCACCGCCACCAGACACCACCAUCGCUGUGUAGUGUGCUGGCAACAGAGGAUUGAGCAUCA
B18: chr1:45693489:45693605:+|CDS|ENSG00000159596|unk|FALSE|unique (ssRNA)
RNA: GGGAGUUCUACAGUCCGACGAUCAAUCCCCUUCGUUGCUCCACCACUGGUCAUGCUGAUGACAAAAACUUAUAUUCCCAUAUUAGCUUUUACUCAGAUGGCUUAUGGAGCCAGUUUCCUAUCUUUCUUGGGUGGGAUCAGAUGCAACAGAGGAUUGAGCAUCA
B19: chr1:17067390:17067767:-|3pUTR|ENSG00000117115|msi1|total|mutant (ssRNA)
RNA: GGGAGUUCUACAGUCCGACGAUCCCCAACAUGCAAAGCCCACAUUUAAAGGCCAGCCUCUGCCCCUUCAGUGAUGCGCUCUUCCGAAAUGCCAGUCCACUAUAUUCAGAAAUCCGCAGGGCACAAAACUUCCAGCAAGUCACUCAACAGAGGAUUGAGCAUCA
B20: chr10:32033860:32033975:-|CDS|ENSG00000170759|unk|total|mutant (ssRNA)
RNA: GGGAGUUCUACAGUCCGACGAUCCACAGUGGAUAAAGAUAUUACUCUUACCAAUGAUAAACCAGCAACCGCAAUUGGAGUUACCGGAAAUUUUACUGAUGCUGAAAGAAGAAAGUGUGAAGAAGAAAUUGCUAAAUUAUACAACAACAGAGGAUUGAGCAUCA
B21: chr5:171862525:171862626:-|3pUTR|ENSG00000072803|msi1|total|mutant (ssRNA)
RNA: GGGAGUUCUACAGUCCGACGAUCGACAGUGCAUGGAAAGGACGUUGGCAUCCAAUUGGCACUCCUUCUCCCUUAUUCAAUAUCCGGUUUGAUUUGCCCUUCGCCAUUGUUUCCAAAGAUCAAGGAAUGUCAAUAACAUUUUAACAACAGAGGAUUGAGCAUCA
B22: ENSG00000124766:be:win_751|CDS|ENSG00000124766|bound_else_gene|NA|bound_elsewhere_windowed (ssRNA)
RNA: GGGAGUUCUACAGUCCGACGAUCGGCGCCGCCGCCGACCACCACUCGCUGUACAAGGCGCGGACUCCCAGCGCCUCGGCCUCCGCCUCCUCGGCAGCCUCGGCCUCCGCAGCGCUCGCGGCCCCGGGCAAGCACCUGGCGGAGCAACAGAGGAUUGAGCAUCA

Positions count from the first letter of the chain named. Over roughly 5,800 sequences, “enrichment r” has its median near 0.54; the highest 2% begin near 16. This is one part of a sample in which the highest values are shown more often than they occur.

MSI1 full-length, sequence (Q61474 whole entry): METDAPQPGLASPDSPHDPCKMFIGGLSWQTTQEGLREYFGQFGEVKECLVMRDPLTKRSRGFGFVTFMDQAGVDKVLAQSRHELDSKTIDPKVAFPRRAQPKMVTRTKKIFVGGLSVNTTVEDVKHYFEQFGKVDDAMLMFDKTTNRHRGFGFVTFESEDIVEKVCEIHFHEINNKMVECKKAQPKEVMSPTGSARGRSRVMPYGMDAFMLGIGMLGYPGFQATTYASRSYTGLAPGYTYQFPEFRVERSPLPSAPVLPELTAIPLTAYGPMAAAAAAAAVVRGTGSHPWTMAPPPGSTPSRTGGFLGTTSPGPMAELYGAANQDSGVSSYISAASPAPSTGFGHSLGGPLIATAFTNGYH

This assay concerns the target MSI1 full-length (mouse, UniProt Q61474 1-362). As to the kind of experiment: nsRBNS (natural sequence RNA bind-n-seq); RBNS binding buffer (assumed for nsRBNS): 25 mM Tris pH 7.5, 150 mM KCl, 3 mM MgCl2, 0.01% Triton X-100, 500 ug/ml BSA, 20 U/ml SUPERase-In, 4 C; UNK is unkempt and MSI1 is Musashi-1; names of the RNAs are library labels; protein concentration not given here; high values mean tight binding.
In turn, B1 came in with a binding signal of 1.14 enrichment R.

For B2, the binding signal worked out at 0.64 enrichment R.

With B3, the binding signal came out at 0.877 enrichment R.

Consider B4, for which the binding signal worked out at 0.52 enrichment R.

On to B5, for which the binding signal turned out to be 2.27 enrichment R.

For B6, the binding signal was 0.433 enrichment R.

For the molecule B7, the binding signal was determined as 0.307 enrichment R.

On to B8, for which the binding signal was determined as 22.4 enrichment R.

In turn, B9 came in with a binding signal of 13.1 enrichment R.

Regarding B10, the binding signal was determined as 0.605 enrichment R.

Consider B11, for which the binding signal was 0.426 enrichment R.

B12 gave a binding signal of 9.9 enrichment R.

The molecule B13 had a binding signal of 16.4 enrichment R.

As for B14, the binding signal turned out to be 61.8 enrichment R.

B15 registered a binding signal of 27.3 enrichment R.

For the molecule B16, the binding signal turned out to be 0.231 enrichment R.

With B17, the binding signal stood at 0.204 enrichment R.

The molecule B18 displayed a binding signal of 0.499 enrichment R.

In turn, B19 returned a binding signal of 0.72 enrichment R.

The molecule B20 came in with a binding signal of 0.675 enrichment R.

On to B21, for which the binding signal came out at 0.579 enrichment R.

For the molecule B22, the binding signal was determined as 0.389 enrichment R.

The values are drawn from PMC12136788.
